High-throughput results: PubChem BioAssay, National Center for Advancing Translational Sciences (NCATS)
AmpC no deterg: inhibitors of E. coli AmpC beta-lactamase without detergent; P00811; Potency, µM (doses to about 57.1 µM), without a hit: top-dose activity change, negative = inhibition, usual class: inhibitors; 330,000 tested, 0.52% active; AID 485341; AmpC nitrocefin hydrolysis, absorbance 480 nm, 0.0001% Triton;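 note: plate controls were no compound for no effect and no enzyme for full effect; nearly all actives have a fitted effect of over 20% in size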
Target sequence (P00811 whole entry, looked up): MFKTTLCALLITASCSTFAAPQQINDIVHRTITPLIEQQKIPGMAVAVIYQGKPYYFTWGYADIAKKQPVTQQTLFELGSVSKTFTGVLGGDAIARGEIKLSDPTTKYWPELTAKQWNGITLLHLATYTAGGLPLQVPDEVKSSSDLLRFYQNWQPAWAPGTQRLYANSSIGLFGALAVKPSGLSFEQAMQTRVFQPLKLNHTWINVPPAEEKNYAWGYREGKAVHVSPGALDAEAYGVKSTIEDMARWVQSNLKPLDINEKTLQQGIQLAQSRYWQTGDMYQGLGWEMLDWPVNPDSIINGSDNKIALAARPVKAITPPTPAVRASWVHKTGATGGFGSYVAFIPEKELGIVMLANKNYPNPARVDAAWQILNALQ
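20 mM phosphate pH 7.0 + 0.01% (detergent screen) or 0.0001% Triton X-100; 5.3 nM AmpC reagent; cpd preinc 15 min RT; nitrocefin (800 uM stock) to start; A480 q20 s × 4 min; Activity was normalised to no-enzyme and no-compound control wells.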
Sm TGR inh: S. mansoni TGR enzyme inhibition | purified TGR, DTNB reduction, TNB absorbance 405 nm | 360,000 tested, 3% active | Q962Y6 | AID 485364 | Potency, µM (series often up to 114 µM), for inactives: at the highest dose activity change, negative = inhibition, usual class: inhibitors; note: % is set by controls: 0 for no effect and ±100 for the full control effect; nearly all actives have a fitted effect of over 60% in size
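TGR 20 nM + NADPH 100 uM (dispensed conc.), cpd preinc 15 min RT; start with NADPH (500 uM addition) then DTNB (15 mM addition). Kinetic TNB absorbance, 405 nm filter. Four-parameter Hill fit across titration.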
SARS PLpro yeast: inhibitors of SARS-CoV papain-like protease in yeast; Potency, µM (series often up to 32.9 µM), for the others: top-dose activity, positive = growth rescue, actives largely listed as activators; 330,000 tested, 0.19% active; S. cerevisiae expressing SARS-CoV PLpro, growth rescue; calls by dose curve; note: 0% is about no effect; nearly all actives have a fitted effect of over 55% in size
Pf growth 48h: P. falciparum growth inhibition at 48 hours (one generation); P. falciparum luciferase growth in erythrocytes, 48 h; Potency, µM (top dose mostly 28.7 µM), for inactives: at the highest dose activity change, negative = inhibition, actives largely listed as inhibitors; 310,000 tested, 5.9% active; AID 504832; note: % is set by controls: 0 for no effect and ±100 for the full control effect
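A one-generation exposure of luciferase-tagged malaria parasites in RPMI 1640/Albumax erythrocyte culture, 37 C and 5% CO2. Inhibition is inferred from decreased luminescence after adding detection reagent.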
AmpC inh detg: blocks E. coli AmpC beta-lactamase in detergent assay; Potency, µM (series often up to 114 µM), without a hit: top-dose activity change, negative = inhibition, hits mostly inhibitors; P00811; AmpC hydrolysis of nitrocefin, absorbance 480 nm, 0.01% Triton; 370,000 tested, 0.041% active;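 note: 0% = no-compound wells and -100% = no-enzyme wells; nearly all actives have a fitted effect of over 25% in size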
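20 mM phosphate pH 7.0 + 0.01% (detergent screen) or 0.0001% Triton X-100; 5.3 nM AmpC reagent; cpd preinc 15 min RT; nitrocefin (800 uM stock) to start; A480 q20 s × 4 min; Activity was normalised to no-enzyme and no-compound control wells.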
Pf growth 96h: inhibits malaria parasite growth, 96 h; 320,000 tested, 6.9% active; P. falciparum luciferase reporter growth, 96 h; Potency, µM (doses to about 28.7 µM), for the others: at the top dose activity change, negative = inhibition, actives largely listed as inhibitors; note: % is set by controls: 0 for no effect and ±100 for the full control effect
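Luminescence readout: decreased luciferase signal marks inhibited growth of reporter-expressing P. falciparum in infected red cells (2% hematocrit, 0.05% parasitemia final), exposed to compound two generations (96 h, 37 C, 5% CO2).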
* = called active by the depositor; u = inconclusive; x = no result given; [ ] = dose if it differs, or a comment. This is a sample that favours compounds with a hit; in the whole collection about 12% have one here. Unless noted, calls come from the whole dose curve; as a rule, active = well fitted curve in the direction sought with a large enough effect; inconclusive = small, poorly fitted or top-dose-only effect, or another doubt; inactive = no such curve, though single readings can be large; an effect the other way counts as inactive or inconclusive. Potency is the fitted concentration of half-maximal effect.

SMILES	AmpC no deterg	Sm TGR inh	SARS PLpro yeast	Pf growth 48h	AmpC inh detg	Pf growth 96h
Fc1ccc(-c2csc(=S)[nH]2)cc1	-7.9%[2.29 µM]	-9.1%	-0.4%	33.2%[5.75 µM]	-3.6%	-1.4%
NC(=O)c1cc(S(=O)(=O)NCc2cccs2)cs1	-11.7%	-5.4%	-0.1%	41.9%	3.6%	8.28µM*
O=C(CN1C(=O)NC2(CCCC2)C1=O)NNC(=O)c1ccccc1F	-8.2%	0.4%	-17.8%	26.6%	7.5%	21.9%
Cn1cccc1Cc1nnc(SCC(=O)N2CCc3ccccc32)n1CCc1ccccc1	163.6%	-33.0%	1.3%	13.1µM*	u	u
CN(C)CC1CCCCC1C1(O)c2ccccc2CSc2sccc21 (stereo not drawn)	174.4%	3.0%	-2.3%	9.28µM*	-3.1%	u
CCc1cccc(CC)c1NC(=O)CN1CCN(S(=O)(=O)c2ccccc2)CC1	51.3%	6.5%	-3.6%	u	0.0%	-0.3%
COc1cccc(NC(=O)/C(C#N)=C/c2c(C)n(Cc3ccc(Cl)cc3)c3ccccc23)c1	x	0.1%	x	x	12.3%	x
COc1cccc(CNC(=O)Nc2cc(C(=O)NCc3cccc(F)c3)ccc2N2CCCC2)c1	x	4.6%	x	x	-6.6%	x
Cc1[nH]c2ccccc2c1-c1nc2ccccc2[nH]c1=O	-15.7%	0.3%	-5.2%	19.0%	-2.8%	19.0%
C[C@@]12CCC=C[C@H]1[C@H](c1ccoc1)N(Cc1ccccc1)C2=O	17.7%	35.5µM*	-3.3%	39.3%	-3.2%	61.5%
CCCCn1c(N)c(N(CC(C)C)C(=O)C2CCN(S(=O)(=O)c3ccc(Cl)cc3)CC2)c(=O)[nH]c1=O	-15.6%	-0.7%	-1.0%	9.28µM*	0.8%	9.28µM*
CC(Sc1nnc(-c2ccco2)o1)C(=O)NCCC1=CCCCC1 (stereo not drawn)	-10.6%[11.4 µM]	44.7µM*	-0.1%	u	-8.5%	u
COc1ccc(NC(=O)c2cnc3sc(N4CCOCC4)nn3c2=O)c(OC)c1	x	5.8%	x	x	0.8%	x
CSc1ccc(CCNC(=O)c2cc3cc4cc(C)ccc4nc3s2)cc1	x	4.5%	x	x	17.7%	x
CCOc1ncccc1C(=O)OCC(=O)Nc1ccc(C)c(S(=O)(=O)N(C)C)c1	-6.1%	7.7%	-4.9%	-4.4%	-6.1%	-0.1%
CC(C)c1ccc(NC2CCCN(C(=O)c3cccc4nccnc34)C2)cc1 (stereo not drawn)	72.4%	4.8%	-5.3%	0.0%	0.4%	4.65µM*
CCCC(c1nnnn1CS(=O)(=O)c1ccc(C)cc1)N1CCC(C(N)=O)CC1 (stereo not drawn)	45.6%	3.3%	-1.7%	-0.3%	-13.7%	35.5%
O=C(CCC(=O)Nc1ccccc1Cl)NNC(=O)Nc1cccc([N+](=O)[O-])c1	24.8%	-21.1%	-2.2%	u	-7.0%	0.0%
C=CCOC(=O)C(C#N)c1nc2ccccc2nc1N1CCC(C(=O)OCC)CC1 (stereo not drawn)	-8.4%	0.1%	-4.3%	1.17µM*	1.8%	55.9%
Cc1ccc(S(=O)(=O)Nc2cc3c(cc2C)n(C)c(=O)c(=O)n3C)c(C)c1	x	-4.4%	x	x	16.6%	x
CCOc1ccc2[nH]c(=O)c(C(c3nnnn3Cc3ccco3)N3CCCC(C)C3)cc2c1 (stereo not drawn)	-1.3%	11.2µM*	1.8%	u	u	22.7%
CC(=O)N(C)C(c1ccc(N(C)C)cc1)c1nnnn1-c1c(C)cccc1C (stereo not drawn)	124.3%	0.4%	29.1%	5.22µM*	-16.3%	5.22µM*
CCN(CC(=O)Nc1ccccc1OC)CC(=O)Nc1ccccc1C(F)(F)F	75.3%	-7.8%	1.4%	u	u	-26.0%
Cc1ccccc1CNC(=O)c1ccc(NC(=O)c2nsc3ccccc23)cc1	x	25.1µM*	x	x	-7.5%	x
CCC(CC)C(=O)N1CCc2cc(OC)c(OC)cc2C1COc1ccc2c(C)cc(=O)oc2c1 (stereo not drawn)	x	-1.5%	x	x	9.7%	x
SMILES	AmpC no deterg	Sm TGR inh	SARS PLpro yeast	Pf growth 48h	AmpC inh detg	Pf growth 96h
CCN(CC)S(=O)(=O)c1ccc(/C(O)=C(\C#N)c2nc3ccccc3n2C)cc1	9.4%	-35.2%	5.3%	u	u	0.262µM*
COc1ccc(-c2noc(N3CCC(C(=O)Nc4ccc(F)cc4)CC3)n2)cc1	-27.7%	2.5%	-2.0%	-17.5%	-6.2%	-5.4%
Cc1cc(NC(=O)CCC(=O)N(c2ccccc2)C(C(=O)NC2CCCC2)c2ccccc2)no1 (stereo not drawn)	3.5%	-9.6%	2.6%	14.7µM*	-11.3%	8.28µM*
O=c1[nH]c(SCc2ccccc2)nc2c1CCCC2	x	0.2%	x	x	15.9%	x
COc1ccc(OCCSc2ncn[nH]2)cc1	-22.1%	7.4%	1.9%	70.5%	-2.1%	40.4%
Cc1ccc(NC(=O)C(c2ccccc2)N2CCN(CC(=O)NC3CC3)CC2)cc1Cl (stereo not drawn)	165.6%	-2.6%	0.3%	5.22µM*	-0.1%	u
Cc1cc(C)c2nc(N3CCCN(C(=O)c4ccco4)CC3)c(C#N)cc2c1	39.6%	2µM*	7.9%	0.0%	3.5%	u
C[C@]12CC[C@@H]3c4ccc(O)cc4CC[C@H]3[C@@H]1CCC2=O	-26.2%	2.0%	-5.2%	u	-0.5%	13.1µM*
Cc1cc(NC(=O)CCC(=O)N(c2ccc(F)cc2)C(C(=O)NC2CCCC2)c2ccncc2)no1 (stereo not drawn)	18.7%	-20.0%	-4.5%	39.5%	-15.2%	41.3%
Cn1cnc([N+](=O)[O-])c1Sc1ncnc2nc[nH]c12	-6.3%	10µM*	1.1%	u	4.5%	u
O=C(NCCN1CCOCC1)c1cc(-c2cccs2)on1	-18.7%	-10.4%	-2.0%	62.1%	-0.1%	9.28µM*
Cc1oc(C)c2c(=O)ccc3c(c12)OC(N)=C(C#N)C3c1ccccc1Cl (stereo not drawn)	-46.8%	u	1.0%	u	-2.5%	63.1%
COC(=O)CSc1nnc(-c2ccc(S(=O)(=O)NCc3ccccc3Cl)cc2)o1	-14.4%	3.9%	-1.6%	u	0.0%	x
CCN(CC)S(=O)(=O)c1ccc(S(=O)(=O)NCc2cccs2)cc1	-40.1%	-3.6%	-3.8%	22.0%	-9.7%	8.28µM*
CCOc1ccc(NC(=O)c2ccco2)c([N+](=O)[O-])c1	-4.9%	-21.7%	15.8%	199.6%	-8.1%	0.586µM*
COC(=O)CC1C(=O)NCCN1C(=O)CSc1nc2ccc([N+](=O)[O-])cc2s1 (stereo not drawn)	-5.8%	0.0%	-3.3%	10.4µM*	-6.2%	u
